Results filed as inconclusive are left out. Active and inactive are the calls of the source. Unless noted, calls follow the shape of the dose curve; as a rule, active = well fitted curve in the direction sought with a large enough effect; inconclusive = small, poorly fitted or top-dose-only effect, or another doubt; inactive = no such curve, though single readings can be large; an effect the other way counts as inactive or inconclusive.
Legend:
[1] = target: Glucocorticoid receptor (Homo sapiens) (UniProt P04150); experiment: GR-GFP Redistribution (AID 450;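 active = compounds whose dose series gives a full or clear partial fitted curve of increased nuclear translocation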; also: potency is read from the fitted curve at half-maximal effect)
Sequence of Glucocorticoid receptor (Homo sapiens) (P04150 whole entry, looked up, the tested form may be a part): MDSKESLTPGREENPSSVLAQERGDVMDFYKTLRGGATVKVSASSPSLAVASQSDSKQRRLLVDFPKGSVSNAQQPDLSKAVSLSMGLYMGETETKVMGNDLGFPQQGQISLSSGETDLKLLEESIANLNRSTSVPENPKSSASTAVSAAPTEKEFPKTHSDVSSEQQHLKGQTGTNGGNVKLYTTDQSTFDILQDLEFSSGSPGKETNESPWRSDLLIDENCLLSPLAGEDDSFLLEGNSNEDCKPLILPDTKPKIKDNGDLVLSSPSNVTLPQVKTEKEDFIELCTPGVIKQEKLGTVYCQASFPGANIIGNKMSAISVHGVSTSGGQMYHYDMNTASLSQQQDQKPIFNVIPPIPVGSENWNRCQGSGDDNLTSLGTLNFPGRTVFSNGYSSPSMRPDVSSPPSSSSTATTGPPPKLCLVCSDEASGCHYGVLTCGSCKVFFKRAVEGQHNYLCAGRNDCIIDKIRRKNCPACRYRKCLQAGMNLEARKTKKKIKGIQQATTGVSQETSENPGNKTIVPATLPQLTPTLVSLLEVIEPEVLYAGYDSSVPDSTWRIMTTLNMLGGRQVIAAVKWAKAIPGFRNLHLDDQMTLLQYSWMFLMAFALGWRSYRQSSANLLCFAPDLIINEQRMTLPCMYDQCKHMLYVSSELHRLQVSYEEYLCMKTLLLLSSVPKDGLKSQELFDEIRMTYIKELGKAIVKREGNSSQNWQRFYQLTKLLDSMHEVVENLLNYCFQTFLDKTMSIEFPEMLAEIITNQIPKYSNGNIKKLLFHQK

[2] = target: Glucocorticoid receptor (Homo sapiens) (UniProt P04150); experiment: GR-EFC Redistribution (AID 451; calls by dose curve; also: potency is read from the fitted curve at half-maximal effect); conditions: CHO-K1 GR-EFC translocation, beta-gal luminescence, 2 h
Procedure, shortened: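 CHO-K1 cells expressing nuclear EA and GR-ED fragments of b-gal; compounds titrated up to 46 uM final, 2 h at 37 C. GR nuclear translocation read as complemented b-gal luminescence after 1 h RT detection.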

[3] = target: Mitogen-activated protein kinase 10 (Mus musculus) (UniProt Q61831); experiment: JNK3 AlphaScreen Assay (AID 530; active = well fitted curve in either direction with a large enough effect, not every such curve was filed as active;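 also: kinase came from lysate of stimulated human HepG2 cells; signal reports phosphorylation of biotinylated GST-cJun 1-79 at Ser73 with 10 µM ATP; % is scaled to controls: 0 for no effect and ±100 for the full control effect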)
Procedure, shortened: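 Activity was read by AlphaScreen after JNK3-containing HepG2 lysate (cytokine pre-activated) phosphorylated biotinylated GST-cJun with 10 uM ATP at room temperature. Phospho-Ser73 cJun antibody with Protein-A acceptor beads provided detection.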

[4] = target: 3',5'-cyclic-AMP phosphodiesterase 4B (Homo sapiens) (UniProt Q07343); experiment: qHTS Assay for Inhibitors of PDE-IV (AID 607; active = well fitted activation curve with a large enough effect in the main read-out, with a control signal flat, not every such curve was filed as active; also: % of control where 0% means no effect)
Sequence of 3',5'-cyclic-AMP phosphodiesterase 4B (Homo sapiens) (Q07343 whole entry, looked up): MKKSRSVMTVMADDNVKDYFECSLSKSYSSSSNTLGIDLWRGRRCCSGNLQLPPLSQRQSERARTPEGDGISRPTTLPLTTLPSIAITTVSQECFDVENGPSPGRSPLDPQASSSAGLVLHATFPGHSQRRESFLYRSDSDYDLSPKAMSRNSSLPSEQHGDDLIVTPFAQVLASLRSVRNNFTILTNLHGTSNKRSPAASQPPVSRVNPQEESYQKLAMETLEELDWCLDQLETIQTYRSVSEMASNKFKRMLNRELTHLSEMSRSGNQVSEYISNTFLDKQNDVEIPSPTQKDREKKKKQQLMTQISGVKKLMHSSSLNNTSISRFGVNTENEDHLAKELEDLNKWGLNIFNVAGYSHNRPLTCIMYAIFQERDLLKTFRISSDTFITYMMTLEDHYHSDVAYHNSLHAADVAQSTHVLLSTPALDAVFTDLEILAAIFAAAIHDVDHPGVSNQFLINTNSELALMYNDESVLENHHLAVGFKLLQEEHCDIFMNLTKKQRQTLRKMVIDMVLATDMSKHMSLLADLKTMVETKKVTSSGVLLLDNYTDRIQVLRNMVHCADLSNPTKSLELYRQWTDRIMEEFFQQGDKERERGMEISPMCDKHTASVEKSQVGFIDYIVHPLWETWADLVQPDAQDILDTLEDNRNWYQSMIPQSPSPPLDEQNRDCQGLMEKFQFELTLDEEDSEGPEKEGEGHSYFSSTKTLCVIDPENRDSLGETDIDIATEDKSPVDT
Procedure, shortened: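 Cell-based read-out of cAMP via a modified cyclic nucleotide-gated channel and membrane potential dye (535/590 nm) in HEK293 cells expressing PDE4 endogenously. Compounds tested up to 22.9 uM final; 100 uM RO 20-1724 reference.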

[5] = target: Cytochrome P450 3A4 (Homo sapiens) (UniProt P08684); experiment: qHTS Assay for Activators of Cytochrome P450 3A4 (AID 885); also: nearly all actives have a fitted effect of over 65% in size
Sequence of Cytochrome P450 3A4 (Homo sapiens) (P08684 whole entry, looked up): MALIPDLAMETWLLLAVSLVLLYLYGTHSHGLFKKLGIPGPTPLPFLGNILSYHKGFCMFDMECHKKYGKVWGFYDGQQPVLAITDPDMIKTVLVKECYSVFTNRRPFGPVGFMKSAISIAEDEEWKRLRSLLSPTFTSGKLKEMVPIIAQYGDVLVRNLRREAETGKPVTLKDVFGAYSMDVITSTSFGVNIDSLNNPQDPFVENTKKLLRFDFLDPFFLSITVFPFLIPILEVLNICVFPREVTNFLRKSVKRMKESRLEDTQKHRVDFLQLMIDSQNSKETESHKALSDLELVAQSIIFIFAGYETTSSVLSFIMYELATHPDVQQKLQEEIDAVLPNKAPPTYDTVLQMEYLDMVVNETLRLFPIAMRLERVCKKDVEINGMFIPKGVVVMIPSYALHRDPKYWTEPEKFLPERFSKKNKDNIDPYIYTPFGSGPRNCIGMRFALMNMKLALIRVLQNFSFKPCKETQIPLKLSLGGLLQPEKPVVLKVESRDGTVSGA
Procedure, shortened: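 Luminescent readout of luciferin formed from 25 uM Luciferin-PPXE (KM level) by 20 nM CYP3A4 in 200 mM KPO4, with 60 min NADPH-driven reaction at room temperature after 10 min compound exposure. Ketoconazole (57 uM) defined 100% inhibition.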

[6] = target: ATP-dependent 6-phosphofructokinase (Trypanosoma brucei brucei) (UniProt O15648); experiment: qHTS Assay to Find Inhibitors of T. brucei phosphofructokinase: hit validation (AID 492961);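 also: luminescence reports ADP formed as PFK phosphorylates fructose-6-phosphate with ATP; % is scaled to controls: 0 for no effect and ±100 for the full control effect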
Sequence of ATP-dependent 6-phosphofructokinase (Trypanosoma brucei brucei) (O15648 whole entry, looked up): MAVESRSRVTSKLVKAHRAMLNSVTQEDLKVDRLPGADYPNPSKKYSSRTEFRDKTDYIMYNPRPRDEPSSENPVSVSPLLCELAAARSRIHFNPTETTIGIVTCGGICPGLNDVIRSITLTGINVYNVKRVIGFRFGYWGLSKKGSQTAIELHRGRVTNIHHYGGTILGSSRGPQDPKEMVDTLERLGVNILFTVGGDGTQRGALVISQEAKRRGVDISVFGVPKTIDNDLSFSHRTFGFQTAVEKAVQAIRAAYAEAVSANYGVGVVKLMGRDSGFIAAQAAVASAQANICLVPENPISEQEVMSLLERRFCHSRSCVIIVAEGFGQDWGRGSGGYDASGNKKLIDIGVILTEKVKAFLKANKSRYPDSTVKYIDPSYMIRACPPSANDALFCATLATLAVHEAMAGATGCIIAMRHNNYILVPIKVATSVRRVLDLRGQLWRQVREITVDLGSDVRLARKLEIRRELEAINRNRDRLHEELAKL
Procedure, shortened: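 Inhibition of parasite PFK is measured as reduced ADP formation, quantified via luciferase after ATP depletion. Assay used 0.1 mM ATP, 0.5 mM F6P, 1.25 nM enzyme, 45 min incubation.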

[7] = target: Ubiquitin carboxyl-terminal hydrolase 1 (Homo sapiens) (UniProt O94782); experiment: Inhibitors of USP1/UAF1: Pilot qHTS (AID 504865);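 also: rhodamine fluorescence freed from ubiquitin-rhodamine substrate followed over time; top concentration of the series differs between compounds; % is scaled to controls: 0 for no effect and ±100 for the full control effect; nearly all actives have a fitted effect of over 35% in size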
Sequence of Ubiquitin carboxyl-terminal hydrolase 1 (Homo sapiens) (O94782 whole entry, looked up): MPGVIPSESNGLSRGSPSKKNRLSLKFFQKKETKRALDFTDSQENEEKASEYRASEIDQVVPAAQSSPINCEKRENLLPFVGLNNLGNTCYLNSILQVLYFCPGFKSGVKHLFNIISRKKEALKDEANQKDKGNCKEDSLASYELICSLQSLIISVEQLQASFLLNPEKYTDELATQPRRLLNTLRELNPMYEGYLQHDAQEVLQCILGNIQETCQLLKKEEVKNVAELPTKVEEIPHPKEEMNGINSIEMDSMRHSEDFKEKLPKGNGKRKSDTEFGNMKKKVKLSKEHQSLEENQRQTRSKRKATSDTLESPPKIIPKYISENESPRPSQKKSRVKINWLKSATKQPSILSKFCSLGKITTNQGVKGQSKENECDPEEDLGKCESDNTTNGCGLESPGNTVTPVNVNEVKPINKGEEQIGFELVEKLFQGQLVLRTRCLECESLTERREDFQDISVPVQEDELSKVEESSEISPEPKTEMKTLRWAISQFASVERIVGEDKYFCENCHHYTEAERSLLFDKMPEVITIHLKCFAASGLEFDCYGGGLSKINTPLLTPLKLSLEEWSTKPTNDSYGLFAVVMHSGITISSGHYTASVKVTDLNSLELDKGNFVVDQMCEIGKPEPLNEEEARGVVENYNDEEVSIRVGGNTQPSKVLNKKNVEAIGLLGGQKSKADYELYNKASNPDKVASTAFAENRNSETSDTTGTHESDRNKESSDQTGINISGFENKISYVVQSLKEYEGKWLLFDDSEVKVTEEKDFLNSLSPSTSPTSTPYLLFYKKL
Procedure, shortened: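 1nM USP1/UAF1 + cpd, 15 min RT; start w/ Ub-Rho 150nM final; kinetic FL 480/540 nm, 6 reads q60 s. Buffer 50mM HEPES pH 7.8, 0.5mM EDTA, 1mM TCEP, 0.01% Tween-20, 0.1 mg/ml BSA.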

[8] = target: Luciferin 4-monooxygenase (Photinus pyralis) (UniProt P08659); experiment: Biochemical firefly luciferase enzyme assay for NPC (AID 624030);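 also: purified P. pyralis luciferase at 10 nM with luciferin and ATP substrate; 0% = DMSO and -100% = full luciferase inhibition by PTC124 control; nearly all actives have a fitted effect of over 70% in size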
Sequence of Luciferin 4-monooxygenase (Photinus pyralis) (P08659 whole entry, looked up): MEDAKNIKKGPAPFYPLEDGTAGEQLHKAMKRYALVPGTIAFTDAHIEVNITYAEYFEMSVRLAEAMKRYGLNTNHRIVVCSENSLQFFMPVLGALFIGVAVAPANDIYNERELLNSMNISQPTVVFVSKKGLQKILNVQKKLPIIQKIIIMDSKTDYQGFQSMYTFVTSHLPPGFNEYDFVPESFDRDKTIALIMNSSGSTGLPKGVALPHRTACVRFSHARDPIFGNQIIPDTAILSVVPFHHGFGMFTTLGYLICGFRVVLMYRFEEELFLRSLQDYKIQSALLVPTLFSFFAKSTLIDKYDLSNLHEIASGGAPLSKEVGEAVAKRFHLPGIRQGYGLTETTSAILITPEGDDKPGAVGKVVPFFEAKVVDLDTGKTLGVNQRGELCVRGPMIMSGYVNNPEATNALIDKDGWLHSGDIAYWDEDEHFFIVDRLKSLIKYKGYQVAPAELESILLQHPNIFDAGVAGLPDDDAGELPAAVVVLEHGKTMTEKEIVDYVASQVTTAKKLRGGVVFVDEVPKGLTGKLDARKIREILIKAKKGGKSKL
Procedure, shortened: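 Purified P. pyralis luciferase at 10 nM in 50 mM Tris Acetate (final), luminescence read within 5 minutes of enzyme addition to compounds. Activity normalised to PTC124 versus DMSO; concentration-response curves classed by r2, magnitude and activity.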

[9] = S16 Schwann cell viability assay (CellTiter-Glo assay) (AID 624031);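 also: cellular ATP luminescence as a viability measure; plate controls were DMSO-treated cells for no effect and cell-free wells for full effect; nearly all actives have a fitted effect of over 70% in size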
Procedure, shortened: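 This viability control uses native rat S16 Schwann cells grown in DMEM plus 10% FBS. After a 24 h compound treatment at 37 °C, CellTiter-Glo luminescence reports ATP content, scaled against DMSO-treated and cell-free wells.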

[10] = S16 Schwann cell PMP22 intronic element beta-lactamase assay (AID 624044; calls by dose curve;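 also: 0% = DMSO and -100% = potassium clavulanate positive control; nearly all actives have a fitted effect of over 15% in size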); conditions: S16 rat Schwann cells, PMP22 element beta-lactamase FRET, 24 h; ratio activity, negative = inhibition: at 38.3 µM (top of the series)
Procedure, shortened: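 Beta-lactamase reporter under a PMP22 intronic regulatory element in stable S16 rat Schwann cells; 24 h compound exposure. 460 nm blue signal normalized between DMSO (0%) and potassium clavulanate, with 535 nm FRET tracking viability; curves classed by r2 and response.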

[11] = qHTS profiling for inhibitors of Plasmodium falciparum proliferation (AID 504749);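 also: 0% = DMSO vehicle and full inhibition = artemisinin control; nearly all actives have a fitted effect of over 60% in size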; conditions: P. falciparum in erythrocytes, SYBR Green DNA, 72 h, at 12.8 µM (top of the series)
Procedure, shortened: (§1)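 Each compound contacts P. falciparum-infected red blood cells for 72 h at 37 C; lysis buffer (Tris, EDTA, saponin, Triton X, SYBR Green I) is added and fluorescence measured next morning; values normalized to controls.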

3D7 = experiment: as above; conditions: P. falciparum in erythrocytes, SYBR Green DNA, 72 h; series mostly up to 28.7 µM
Procedure, shortened: as §1

7G8 = experiment: as above; conditions: P. falciparum in erythrocytes, SYBR Green DNA, 72 h; series mostly up to 28.7 µM
Procedure, shortened: as §1

AA1029 = experiment: as above; conditions: P. falciparum in erythrocytes, SYBR Green DNA, 72 h; series mostly up to 28.7 µM
Procedure, shortened: as §1

AS120 = experiment: as above; conditions: P. falciparum in erythrocytes, SYBR Green DNA, 72 h; series mostly up to 28.7 µM
Procedure, shortened: as §1

ATS189 = experiment: as above; conditions: P. falciparum in erythrocytes, SYBR Green DNA, 72 h; series mostly up to 28.7 µM
Procedure, shortened: as §1

ATS95 = experiment: as above; conditions: P. falciparum in erythrocytes, SYBR Green DNA, 72 h; series mostly up to 28.7 µM
Procedure, shortened: as §1

C2A = experiment: as above; conditions: P. falciparum in erythrocytes, SYBR Green DNA, 72 h; series mostly up to 28.7 µM
Procedure, shortened: as §1

CP185 = experiment: as above; conditions: P. falciparum in erythrocytes, SYBR Green DNA, 72 h; series mostly up to 28.7 µM
Procedure, shortened: as §1

CP191 = experiment: as above; conditions: P. falciparum in erythrocytes, SYBR Green DNA, 72 h; series mostly up to 28.7 µM
Procedure, shortened: as §1

CP192 = experiment: as above; conditions: P. falciparum in erythrocytes, SYBR Green DNA, 72 h; series mostly up to 28.7 µM
Procedure, shortened: as §1

CP194 = experiment: as above; conditions: P. falciparum in erythrocytes, SYBR Green DNA, 72 h; series mostly up to 28.7 µM
Procedure, shortened: as §1

CP201 = experiment: as above; conditions: P. falciparum in erythrocytes, SYBR Green DNA, 72 h; series mostly up to 28.7 µM
Procedure, shortened: as §1

CP203 = experiment: as above; conditions: P. falciparum in erythrocytes, SYBR Green DNA, 72 h; series mostly up to 28.7 µM
Procedure, shortened: as §1

CP211 = experiment: as above; conditions: P. falciparum in erythrocytes, SYBR Green DNA, 72 h; series mostly up to 28.7 µM
Procedure, shortened: as §1

CP217 = experiment: as above; conditions: P. falciparum in erythrocytes, SYBR Green DNA, 72 h; series mostly up to 28.7 µM
Procedure, shortened: as §1

CP237 = experiment: as above; conditions: P. falciparum in erythrocytes, SYBR Green DNA, 72 h; series mostly up to 28.7 µM
Procedure, shortened: as §1

CP238 = experiment: as above; conditions: P. falciparum in erythrocytes, SYBR Green DNA, 72 h; series mostly up to 28.7 µM
Procedure, shortened: as §1

CP247 = experiment: as above; conditions: P. falciparum in erythrocytes, SYBR Green DNA, 72 h; series mostly up to 28.7 µM
Procedure, shortened: as §1

CP250 = experiment: as above; conditions: P. falciparum in erythrocytes, SYBR Green DNA, 72 h; series mostly up to 28.7 µM
Procedure, shortened: as §1

CP252 = experiment: as above; conditions: P. falciparum in erythrocytes, SYBR Green DNA, 72 h; series mostly up to 28.7 µM
Procedure, shortened: as §1

CP256 = experiment: as above; conditions: P. falciparum in erythrocytes, SYBR Green DNA, 72 h; series mostly up to 28.7 µM
Procedure, shortened: as §1

CP260 = experiment: as above; conditions: P. falciparum in erythrocytes, SYBR Green DNA, 72 h; series mostly up to 28.7 µM
Procedure, shortened: as §1

CP262 = experiment: as above; conditions: P. falciparum in erythrocytes, SYBR Green DNA, 72 h; series mostly up to 28.7 µM
Procedure, shortened: as §1

CP265 = experiment: as above; conditions: P. falciparum in erythrocytes, SYBR Green DNA, 72 h; series mostly up to 28.7 µM
Procedure, shortened: as §1

CP266 = experiment: as above; conditions: P. falciparum in erythrocytes, SYBR Green DNA, 72 h; series mostly up to 28.7 µM
Procedure, shortened: as §1

CP268 = experiment: as above; conditions: P. falciparum in erythrocytes, SYBR Green DNA, 72 h; series mostly up to 28.7 µM
Procedure, shortened: as §1

CP269 = experiment: as above; conditions: P. falciparum in erythrocytes, SYBR Green DNA, 72 h; series mostly up to 28.7 µM
Procedure, shortened: as §1

CP286 = experiment: as above; conditions: P. falciparum in erythrocytes, SYBR Green DNA, 72 h; series mostly up to 28.7 µM
Procedure, shortened: as §1

CP291 = experiment: as above; conditions: P. falciparum in erythrocytes, SYBR Green DNA, 72 h; series mostly up to 28.7 µM
Procedure, shortened: as §1

CP297 = experiment: as above; conditions: P. falciparum in erythrocytes, SYBR Green DNA, 72 h; series mostly up to 28.7 µM
Procedure, shortened: as §1

CP305 = experiment: as above; conditions: P. falciparum in erythrocytes, SYBR Green DNA, 72 h; series mostly up to 28.7 µM
Procedure, shortened: as §1

CP315 = experiment: as above; conditions: P. falciparum in erythrocytes, SYBR Green DNA, 72 h; series mostly up to 28.7 µM
Procedure, shortened: as §1

CP325 = experiment: as above; conditions: P. falciparum in erythrocytes, SYBR Green DNA, 72 h; series mostly up to 28.7 µM
Procedure, shortened: as §1

CP329 = experiment: as above; conditions: P. falciparum in erythrocytes, SYBR Green DNA, 72 h; series mostly up to 28.7 µM
Procedure, shortened: as §1

DFO2036 = experiment: as above; conditions: P. falciparum in erythrocytes, SYBR Green DNA, 72 h; series mostly up to 28.7 µM
Procedure, shortened: as §1

DIV14 = experiment: as above; conditions: P. falciparum in erythrocytes, SYBR Green DNA, 72 h; series mostly up to 28.7 µM
Procedure, shortened: as §1

DIV17 = experiment: as above; conditions: P. falciparum in erythrocytes, SYBR Green DNA, 72 h; series mostly up to 28.7 µM
Procedure, shortened: as §1

DIV30 = experiment: as above; conditions: P. falciparum in erythrocytes, SYBR Green DNA, 72 h; series mostly up to 28.7 µM
Procedure, shortened: as §1

Dd2 = experiment: as above; conditions: P. falciparum in erythrocytes, SYBR Green DNA, 72 h; series mostly up to 28.7 µM
Procedure, shortened: as §1

ECU = experiment: as above; conditions: P. falciparum in erythrocytes, SYBR Green DNA, 72 h; series mostly up to 28.7 µM
Procedure, shortened: as §1

FAB9 = experiment: as above; conditions: P. falciparum in erythrocytes, SYBR Green DNA, 72 h; series mostly up to 28.7 µM
Procedure, shortened: as §1

GB4 = experiment: as above; conditions: P. falciparum in erythrocytes, SYBR Green DNA, 72 h; series mostly up to 28.7 µM
Procedure, shortened: as §1

HB3 = experiment: as above; conditions: P. falciparum in erythrocytes, SYBR Green DNA, 72 h; series mostly up to 28.7 µM
Procedure, shortened: as §1

ICS = experiment: as above; conditions: P. falciparum in erythrocytes, SYBR Green DNA, 72 h; series mostly up to 28.7 µM
Procedure, shortened: as §1

JCK = experiment: as above; conditions: P. falciparum in erythrocytes, SYBR Green DNA, 72 h; series mostly up to 28.7 µM
Procedure, shortened: as §1

N140 = experiment: as above; conditions: P. falciparum in erythrocytes, SYBR Green DNA, 72 h; series mostly up to 28.7 µM
Procedure, shortened: as §1

P93_24 = experiment: as above; conditions: P. falciparum in erythrocytes, SYBR Green DNA, 72 h; series mostly up to 28.7 µM
Procedure, shortened: as §1

P94_40 = experiment: as above; conditions: P. falciparum in erythrocytes, SYBR Green DNA, 72 h; series mostly up to 28.7 µM
Procedure, shortened: as §1

CCCC[C@H]1C(=O)N(c2ccccc2)N(c2ccc(O)cc2)C1=O
inactive: Potency [1] > 20.6 µM | Potency [2] > 20.6 µM | Potency [3] | Potency [4] | Potency [5] | Potency [6] | Potency [7] | Potency [8] | Potency [9] | Potency [10] | activity, negative = inhibition ([11]; parasite line A) -7.31% | activity, negative = inhibition ([11]; parasite line B) 3.99% | Potency (3D7) | Potency (7G8) | Potency (AA1029) | Potency (AS120) | Potency (ATS189) | Potency (ATS95) | Potency (C2A) | Potency (CP185) | Potency (CP191) | Potency (CP192) | Potency (CP194) | Potency (CP201) | Potency (CP203) | Potency (CP211) | Potency (CP217) | Potency (CP237) | Potency (CP238) | Potency (CP247) | Potency (CP250) | Potency (CP252) | Potency (CP256) | Potency (CP260) | Potency (CP262) | Potency (CP265) | Potency (CP266) | Potency (CP268) | Potency (CP269) | Potency (CP286) | Potency (CP291) | Potency (CP297) | Potency (CP305) | Potency (CP315) | Potency (CP325) | Potency (CP329) | Potency (DFO2036) | Potency (DIV14) | Potency (DIV17) | Potency (DIV30) | Potency (Dd2) | Potency (ECU) | Potency (FAB9) | Potency (GB4) | Potency (HB3) | Potency (ICS) | Potency (JCK) | Potency (N140) | Potency (P93_24) | Potency (P94_40)
